Among the test systems are DU-145 prostate; K-562 leukemia; MALME-3M melanoma; MDA-MB-231 breast; RXF 393 renal; SF-268 CNS; SF-295 CNS; SF-539 CNS; UACC-257 melanoma; M14 melanoma; HCT-15 colon; HT29 colon; SNB-75 CNS; SNB-19 CNS; PC-3 prostate; SK-MEL-5 melanoma; UACC-62 melanoma; LOX IMVI melanoma; SK-MEL-28 melanoma; U251 CNS.
Holding throughout (assay): NCI-60 one-dose screen, 48 h (100 = growth as untreated, 0 = no growth, -100 = all killed)
Common to all, as to details: 10 µM unless noted

Consider eight compounds from PubChem BioAssay (NCI).

Compounds without any hit were thinned out: in the full panel of roughly 83,000, 20% have a hit.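 Compound tested at a single concentration for 48 hours in 96-well plates; a percent growth value below 10 was scored as active.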 A number with no mark means an inactive call. Activity calls are given as the source filed them.

Consider `C#Cc1cccc(Nc2nc(C)nc3cc(NC(=O)CCl)ccc23)c1`, for which the growth with DU-145 prostate is -95.8% (active); in the assay with K-562 leukemia, 0.173% (active); with MALME-3M melanoma it was -77.6% (active); in the assay on MDA-MB-231 breast, -73.1% (active); in the assay with RXF 393 renal it was -87.2% (active); in the assay on SF-268 CNS, -67.2% (active). In addition, the growth is -79.7% (active) with SF-295 CNS; -92.8% (active) in the assay on SF-539 CNS; -60.9% (active) with UACC-257 melanoma; -27.5% (active) in the assay with M14 melanoma; -63.7% (active) in the assay with HCT-15 colon; -84% (active) in the assay with HT29 colon. For the same compound, the growth is -94.7% (active) in the assay on SNB-75 CNS; -32.9% (active) in the assay on SNB-19 CNS; -81.2% (active) in the assay on PC-3 prostate; -94% (active) in the assay on SK-MEL-5 melanoma; -46.5% (active) in the assay on UACC-62 melanoma; -81.7% (active) in the assay on LOX IMVI melanoma. In addition, the growth with SK-MEL-28 melanoma is -81.9% (active).

`CN(C)S(=O)(=O)Oc1ccc(-c2sc3cc(OS(=O)(=O)N(C)C)ccc3c2C(=O)c2ccc(OCCN3CCCCC3)cc2)cc1`: the growth is 63.4% in the assay with DU-145 prostate; -8.94% (active) with K-562 leukemia; 17.7% in the assay on MALME-3M melanoma; 77.5% with MDA-MB-231 breast; 26.8% with RXF 393 renal; 42.1% in the assay on SF-268 CNS. Further, the growth was 48.6% in the assay on SF-295 CNS; 52.2% in the assay on SF-539 CNS; -17.5% (active) in the assay with UACC-257 melanoma; 2.03% (active) in the assay on M14 melanoma; 34.2% in the assay on HCT-15 colon; 8.75% (active) in the assay on HT29 colon. The growth is 61.5% in the assay with SNB-75 CNS; 58.2% in the assay with SNB-19 CNS; 18.6% with U251 CNS; 53.6% with PC-3 prostate; 67.5% with SK-MEL-5 melanoma; 47.3% with UACC-62 melanoma. In addition, in the assay on SK-MEL-28 melanoma, the growth is 57.2%.

`COc1ccc(C(=O)Cn2c(C(=O)c3ccc(Cl)cc3)nc3ccccc32)cc1`: the growth in the assay on DU-145 prostate is 98.3%; in the assay with K-562 leukemia, 45.7%; in the assay with MALME-3M melanoma, 70.7%; in the assay on MDA-MB-231 breast, 65.5%; in the assay with RXF 393 renal, 14.2%; in the assay with SF-268 CNS, 66.7%. In addition, the growth is 51.8% in the assay on SF-295 CNS; 91% in the assay with SF-539 CNS; 70.8% with UACC-257 melanoma; 14.8% in the assay with M14 melanoma; 33.6% in the assay with HCT-15 colon; 51.2% in the assay on HT29 colon. Further, the growth with SNB-75 CNS was 53.8%; in the assay with SNB-19 CNS, 74%; in the assay with PC-3 prostate it was 68.9%; with SK-MEL-5 melanoma, 41.9%; with UACC-62 melanoma, 54.1%; with LOX IMVI melanoma, 74.8%. The growth in the assay on SK-MEL-28 melanoma was 71.2%.

For the compound `Cc1nnc(-c2ccc3c(c2)nc(/C=C/c2ccccc2)n3C2CCCCC2)o1`, the growth is 91.5% in the assay on DU-145 prostate; 45.9% with K-562 leukemia; 95% in the assay with MALME-3M melanoma; 87.3% in the assay with MDA-MB-231 breast; 84.6% with RXF 393 renal; 86.5% in the assay with SF-268 CNS. Also, the growth was 76.1% with SF-295 CNS; 110% in the assay with SF-539 CNS; 77.4% with UACC-257 melanoma; 73.7% in the assay on M14 melanoma; 49.4% with HCT-15 colon; 37.3% in the assay with HT29 colon. For the same compound, the growth in the assay with SNB-75 CNS is 103%; in the assay on SNB-19 CNS it was 102%; with PC-3 prostate it was 63.5%; in the assay on SK-MEL-5 melanoma, 70.8%; with UACC-62 melanoma, 61.8%; in the assay on LOX IMVI melanoma, 44.3%. The growth in the assay on SK-MEL-28 melanoma is 72.4%.

With `CCc1ccc(CCC(=O)Nc2ncc(Cc3cc(Cl)ccc3Cl)s2)o1`, the growth in the assay on DU-145 prostate was 18.5%; with K-562 leukemia, 9.71% (active); in the assay on MALME-3M melanoma, 43.5%; in the assay on MDA-MB-231 breast, 28.6%; with RXF 393 renal it was -32.5% (active); in the assay with SF-268 CNS it was 60.9%. Moreover, the growth with SF-295 CNS was 6.84% (active); in the assay with SF-539 CNS, -6.72% (active); with UACC-257 melanoma, 69.9%; in the assay on M14 melanoma it was 6.6% (active); with HCT-15 colon, 13%; in the assay on HT29 colon, 2.01% (active). Moreover, the growth was -12.1% (active) in the assay with SNB-75 CNS; 21% in the assay on SNB-19 CNS; 21.7% in the assay with U251 CNS; 23.8% in the assay with PC-3 prostate; 25.2% in the assay with SK-MEL-5 melanoma; 18.7% with UACC-62 melanoma. Besides, the growth in the assay on SK-MEL-28 melanoma is 55.9%.

In the case of `CN1CCN(C(=O)C(C)(C)c2ccc(C(=O)Nc3cn4cc(-c5ccncc5)ccc4n3)cc2)CC1`, the growth in the assay on DU-145 prostate was 16.1%; with K-562 leukemia it was 10.2%; in the assay on MALME-3M melanoma, -11.9% (active); with MDA-MB-231 breast it was 21.1%; in the assay with RXF 393 renal, -61.1% (active); with SF-268 CNS, 9.95% (active). Also, the growth in the assay on SF-295 CNS is 8.85% (active); in the assay with SF-539 CNS, -1.81% (active); in the assay on UACC-257 melanoma it was 13%; in the assay on M14 melanoma, 13.1%; in the assay on HCT-15 colon it was 2.11% (active); with HT29 colon, 6.49% (active). Also, the growth in the assay on SNB-75 CNS is -5.48% (active); in the assay on SNB-19 CNS, 9.14% (active); in the assay with U251 CNS, 16%; in the assay on PC-3 prostate, 25.7%; with SK-MEL-5 melanoma, -98.2% (active); in the assay on UACC-62 melanoma, -31.3% (active). In the assay on SK-MEL-28 melanoma, the growth was 7.28% (active).

`Fc1cc(Nc2ccc3c(OCCCN4CCOCC4)cccc3n2)ccc1Cl`: the growth in the assay with DU-145 prostate was 48.1%; in the assay on K-562 leukemia, -34.8% (active); with MALME-3M melanoma it was 21.4%; in the assay on MDA-MB-231 breast, -18.9% (active); with RXF 393 renal it was 1.26% (active); with SF-268 CNS it was 48.5%. For the same compound, the growth is -46.2% (active) in the assay on SF-295 CNS; 15.7% in the assay on SF-539 CNS; 75.9% with UACC-257 melanoma; -31.1% (active) in the assay on M14 melanoma; -13.4% (active) with HCT-15 colon; -49.3% (active) with HT29 colon. The growth is 37.3% with SNB-75 CNS; 17.8% with SNB-19 CNS; 14.4% in the assay on U251 CNS; 30.6% in the assay on PC-3 prostate; 63.6% with SK-MEL-5 melanoma; -31.7% (active) in the assay on UACC-62 melanoma. The growth in the assay with SK-MEL-28 melanoma is -35.8% (active).

Consider `O=C1/C(=C\c2cccc3nccnc23)SC(=S)N1CCc1ccc(O)cc1`, for which the growth was 98.1% with DU-145 prostate; 88.5% in the assay on K-562 leukemia; 87.3% in the assay with MALME-3M melanoma; 83.8% in the assay with MDA-MB-231 breast; 107% in the assay with RXF 393 renal; 97% in the assay with SF-268 CNS. Also, the growth was 101% in the assay on SF-295 CNS; 97.7% in the assay on SF-539 CNS; 100% in the assay on UACC-257 melanoma; 96.3% in the assay on M14 melanoma; 101% in the assay with HCT-15 colon; 116% in the assay on HT29 colon. Also, the growth is 89% in the assay on SNB-75 CNS; 94.4% in the assay with SNB-19 CNS; 84% in the assay with PC-3 prostate; 95% in the assay on SK-MEL-5 melanoma; 76.4% in the assay on UACC-62 melanoma; 94.5% in the assay on LOX IMVI melanoma. The growth with SK-MEL-28 melanoma is 99.5%.
